Twelve compounds from PubChem BioAssay can be followed below.

Results filed as inconclusive are left out. The source made the active and inactive calls.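 The calls were made as follows, unless noted: active = at least 20% inhibition of 6-phosphogluconate dehydrogenase activity; inactive = the rest.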

A short description of test [1]: compounds altering circadian rhythm period length – cell-based, LOPAC library, luminescence reporter (AID 2774; call rule not given here;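 also: values are relative to mean of DMSO wells on each plate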). To be noted: circadian reporter cells, at 7 µM, actives lie on both sides.
The test system of test [2] is Hepatitis C virus NS3 helicase. The experiment in a line: blockers of NS3h binding to ssDNA – biochemical, fluorescence polarization, LOPAC1280 library, primary screen (AID 687035; in the data active = inhibition above about 37%). To be noted: Purified HCV NS3 helicase, Cy5-dT15 ssDNA binding fluorescence polarization; stronger effect = higher value; concentration not given here.
The nature of test [3]: compounds altering Cy5-DNA-NS3h complex signal – biochemical, LOPAC1280, artefact control for HCV NS3 helicase inhibitor project (AID 687037; call rule not given here). To be noted: Cy5-DNA-NS3h complex fluorescence interference counterscreen. Background: Counterscreens check selectivity or assay interference.
Test [4] concerns the target 6-phosphogluconate dehydrogenase, decarboxylating (Homo sapiens) (UniProt P52209). The experiment in a line: inhibition of human phosphogluconate dehydrogenase – biochemical, recombinant enzyme, NADPH absorbance, primary screen (AID 1159550). To be noted: recombinant 6PGD, NADPH absorbance 341 nm; at 10 µM; stronger effect = higher value.
Test [5] is described as follows: viability loss with induced miR-34 in A549 – imaging, A549 dox-inducible miR-34, nuclei and caspase counts, primary screen (AID 1347080;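 active = compounds whose cell count with miR-34 switched on is under 0.7 times the count with it off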). To be noted: A549 miR-34 inducible, Hoechst nuclei count, 48 h.
Test [6] can be described thus: blockers of cellular phospholipid synthesis – cell-based, LOPAC library, screen 4, primary screen (AID 1347384; call rule not given here). To be noted: animal cells, phospholipid biosynthesis inhibition screen; at 10 µM.
The nature of test [7]: galactose survival enhancers in mitochondrial complex I cybrids – cell-based, galactose medium, ATP luminescence, primary screen (AID 1645843;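 active = z-score of at least 1.8 in each of two replicates, scored against plate mean and spread of sample wells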;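 also: positive z means more ATP and so rescue of galactose-driven cybrid death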). To be noted: complex I mutant cybrid cells, 72 h, stronger effect = higher value.
Test [8] deals with NAD(+) hydrolase SARM1 (Homo sapiens) (UniProt Q6SZW1). The experiment in a line: blocking NAD cleavage by SARM1 SAM-TIR – cell lysate, NAD-Glo luminescence (AID 1508614;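 active = compound whose remaining NAD level is above about 45 nM, limit read from the data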;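 also: higher remaining NAD means stronger inhibition of SARM1 NADase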). To be noted: SAM-TIR HEK293T lysate NADase, at 1 µM, stronger effect = higher value.
Test [9] concerns the target Mitogen-activated protein kinase 7 (Homo sapiens) (UniProt Q13164). Description: Gal4-ERK5 driven luciferase induction – cell-based, HTS, primary screen (AID 1508626;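 active = luciferase signal above three times the same-plate solvent-only control wells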;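 also: luciferase driven by Gal4-ERK5 fusion binding five Gal4 sites before minimal TATA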). To be noted: HeLa Gal4-ERK5 transactivation, 18 h, at 5 µM, stronger effect = higher value.
The nature of test [10]: P. berghei load reduction in hepatocytes – cell-based, HepG2, luciferase luminescence, HepG2 viability, primary screen (AID 624349; in the data active = parasite load remaining mostly below about 12%, no sharp cut-off; inactive = mostly above about 10%;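 also: 100% = mean of DMSO negative control wells on the same plate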). To be noted: P. berghei liver stage in HepG2, luciferase luminescence, concentration not given here; parasite load remaining: stronger effect = lower value; viability: measured here: HepG2 viability without parasites.
Test [11] concerns the target ATP-dependent translocase ABCB1 (Homo sapiens) (UniProt P08183). The experiment in a line: P-glycoprotein substrate transport blockade – cell-based (AID 377; in the data active = fluorescence slope change above about 50%). To be noted: MDR1-expressing cells, fluorescent substrate accumulation slope; stronger effect = higher value; concentration not given here.
A short description of test [12]: compounds altering viability of human ES cells (AID 493140; call rule not given here;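 also: cells exposed to compounds for four days before counting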). To be noted: human embryonic stem cell survival screen; stronger effect = higher value.
Test [13] is described as follows: MELAS cybrid and Rieske KO viability enhancers – cell-based, MELAS cybrids, Rieske KO mouse fibroblasts, CellTiter-Glo, primary screen (AID 1508586;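 active = mean z-score across replicates of 1.96 or higher in either the MELAS or the Rieske mutant cell line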;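 also: z relative to plate mean and SD of compound and empty wells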). To be noted: low glucose.
The mark [14] stands for this setting: stronger effect = lower value, cell number ratio, induced over uninduced.
The mark [15] stands for this setting: measured here: relative caspase fold change +Dox/-Dox.
The mark [16] stands for this setting: measured here: total cells with miR-34 induction, stronger effect = lower value.
Where [17] appears, read: measured here: total cells without miR-34 induction.

Sequence of NAD(+) hydrolase SARM1 (Homo sapiens) (Q6SZW1 whole entry, looked up, the tested form may be a part): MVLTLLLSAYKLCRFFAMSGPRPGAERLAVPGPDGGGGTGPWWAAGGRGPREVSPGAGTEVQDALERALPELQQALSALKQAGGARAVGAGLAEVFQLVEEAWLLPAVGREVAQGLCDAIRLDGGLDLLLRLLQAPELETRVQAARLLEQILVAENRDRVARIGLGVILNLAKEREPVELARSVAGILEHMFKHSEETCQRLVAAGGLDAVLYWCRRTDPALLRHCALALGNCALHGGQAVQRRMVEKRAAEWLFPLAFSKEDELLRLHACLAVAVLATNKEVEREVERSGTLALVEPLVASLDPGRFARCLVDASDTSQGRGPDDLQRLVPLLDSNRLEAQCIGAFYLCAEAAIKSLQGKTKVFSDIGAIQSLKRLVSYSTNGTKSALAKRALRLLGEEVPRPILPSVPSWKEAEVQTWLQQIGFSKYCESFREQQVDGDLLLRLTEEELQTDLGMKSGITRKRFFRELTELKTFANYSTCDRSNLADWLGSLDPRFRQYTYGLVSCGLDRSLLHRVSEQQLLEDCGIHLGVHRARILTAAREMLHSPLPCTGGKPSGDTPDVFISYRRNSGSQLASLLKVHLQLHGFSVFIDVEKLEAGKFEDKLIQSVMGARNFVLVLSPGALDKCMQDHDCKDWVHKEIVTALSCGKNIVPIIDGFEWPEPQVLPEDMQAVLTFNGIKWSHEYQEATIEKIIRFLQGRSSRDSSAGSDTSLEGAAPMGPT
Sequence of Mitogen-activated protein kinase 7 (Homo sapiens) (Q13164 whole entry, looked up, the tested form may be a part): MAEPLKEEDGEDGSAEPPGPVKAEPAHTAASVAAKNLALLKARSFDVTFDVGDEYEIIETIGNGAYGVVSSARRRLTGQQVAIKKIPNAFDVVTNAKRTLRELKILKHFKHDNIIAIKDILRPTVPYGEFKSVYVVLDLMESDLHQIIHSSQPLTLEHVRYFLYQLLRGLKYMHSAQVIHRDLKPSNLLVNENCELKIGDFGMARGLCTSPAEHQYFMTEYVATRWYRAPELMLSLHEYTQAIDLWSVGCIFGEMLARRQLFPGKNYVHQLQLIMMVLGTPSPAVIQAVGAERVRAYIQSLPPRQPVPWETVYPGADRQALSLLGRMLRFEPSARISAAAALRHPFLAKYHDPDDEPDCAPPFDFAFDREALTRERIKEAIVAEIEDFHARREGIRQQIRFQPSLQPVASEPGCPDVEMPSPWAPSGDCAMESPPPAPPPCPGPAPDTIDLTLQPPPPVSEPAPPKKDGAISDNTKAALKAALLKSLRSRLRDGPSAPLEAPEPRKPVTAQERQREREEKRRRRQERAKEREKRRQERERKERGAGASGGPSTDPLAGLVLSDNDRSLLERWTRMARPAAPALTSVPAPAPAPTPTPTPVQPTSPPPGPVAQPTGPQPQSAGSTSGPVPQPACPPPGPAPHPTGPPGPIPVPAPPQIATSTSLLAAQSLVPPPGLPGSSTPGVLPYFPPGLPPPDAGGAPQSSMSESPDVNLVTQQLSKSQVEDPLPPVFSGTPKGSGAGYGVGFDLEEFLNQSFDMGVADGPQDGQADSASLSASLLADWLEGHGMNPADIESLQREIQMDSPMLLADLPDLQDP
Sequence of 6-phosphogluconate dehydrogenase, decarboxylating (Homo sapiens) (P52209 whole entry, looked up): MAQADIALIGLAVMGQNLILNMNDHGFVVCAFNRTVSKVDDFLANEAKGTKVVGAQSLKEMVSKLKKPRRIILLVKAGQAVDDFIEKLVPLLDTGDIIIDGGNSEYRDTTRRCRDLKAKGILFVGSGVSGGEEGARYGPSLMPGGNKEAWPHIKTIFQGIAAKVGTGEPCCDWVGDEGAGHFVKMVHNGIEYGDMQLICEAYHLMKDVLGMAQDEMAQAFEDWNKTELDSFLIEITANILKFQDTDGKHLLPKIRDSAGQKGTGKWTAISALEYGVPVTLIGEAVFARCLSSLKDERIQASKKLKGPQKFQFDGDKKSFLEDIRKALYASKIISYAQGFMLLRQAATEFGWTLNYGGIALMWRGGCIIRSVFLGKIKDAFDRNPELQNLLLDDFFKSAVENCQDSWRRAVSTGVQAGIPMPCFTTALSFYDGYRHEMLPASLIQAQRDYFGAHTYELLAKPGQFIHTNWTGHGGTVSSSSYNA
Sequence of ATP-dependent translocase ABCB1 (Homo sapiens) (P08183 whole entry, looked up): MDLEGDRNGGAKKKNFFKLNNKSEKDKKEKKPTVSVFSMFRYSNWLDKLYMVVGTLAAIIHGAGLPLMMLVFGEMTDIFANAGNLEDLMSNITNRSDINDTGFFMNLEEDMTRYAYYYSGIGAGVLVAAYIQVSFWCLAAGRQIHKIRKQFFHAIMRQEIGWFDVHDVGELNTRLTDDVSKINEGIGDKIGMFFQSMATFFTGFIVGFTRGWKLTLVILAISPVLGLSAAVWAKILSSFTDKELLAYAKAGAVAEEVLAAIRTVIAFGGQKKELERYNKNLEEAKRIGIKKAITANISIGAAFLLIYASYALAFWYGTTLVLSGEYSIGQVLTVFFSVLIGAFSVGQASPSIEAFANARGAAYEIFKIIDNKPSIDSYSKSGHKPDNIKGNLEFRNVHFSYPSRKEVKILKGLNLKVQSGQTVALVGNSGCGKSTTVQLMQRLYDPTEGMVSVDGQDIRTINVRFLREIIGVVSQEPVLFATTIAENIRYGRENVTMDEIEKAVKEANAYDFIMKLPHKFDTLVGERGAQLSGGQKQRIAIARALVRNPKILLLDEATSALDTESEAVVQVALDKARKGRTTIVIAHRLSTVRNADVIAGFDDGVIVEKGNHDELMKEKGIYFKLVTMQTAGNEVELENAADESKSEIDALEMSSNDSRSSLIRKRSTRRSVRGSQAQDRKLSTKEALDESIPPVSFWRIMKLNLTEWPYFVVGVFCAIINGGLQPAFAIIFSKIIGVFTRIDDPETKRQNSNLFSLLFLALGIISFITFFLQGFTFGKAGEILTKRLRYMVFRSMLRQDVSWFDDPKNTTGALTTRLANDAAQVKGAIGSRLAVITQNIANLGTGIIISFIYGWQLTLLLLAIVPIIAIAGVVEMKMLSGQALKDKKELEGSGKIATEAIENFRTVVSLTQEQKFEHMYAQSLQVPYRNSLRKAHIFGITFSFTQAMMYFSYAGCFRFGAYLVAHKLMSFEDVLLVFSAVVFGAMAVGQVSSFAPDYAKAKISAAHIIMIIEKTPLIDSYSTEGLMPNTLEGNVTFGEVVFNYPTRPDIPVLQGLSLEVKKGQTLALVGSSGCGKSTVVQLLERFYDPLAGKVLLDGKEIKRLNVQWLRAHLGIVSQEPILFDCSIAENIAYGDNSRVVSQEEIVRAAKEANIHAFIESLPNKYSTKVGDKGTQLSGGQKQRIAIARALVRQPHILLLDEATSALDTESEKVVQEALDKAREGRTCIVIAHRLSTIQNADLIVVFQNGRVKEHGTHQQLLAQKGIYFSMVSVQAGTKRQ

What is called inhibition is the drop in the measured response relative to a control, in per cent. As for `C=C(C)C1CC=C(C(=O)O)CC1` (stereo not drawn), in test [1], the period change is 0.05 h (inactive). The inhibition in test [2] is 2% (inactive); in [4], 7.19% (inactive). The fluorescence ratio (interference) in test [3] is 0.9 (inactive). In addition, the fold change is 0.98 (inactive) in test [5] (setting [14]) and 1.41 in test [5] (setting [15]). Also, the cell count was found to be 9720 in test [5] (setting [16]) and 9920 in test [5] (setting [17]). Further, the compound was called inactive in [6]. In test [7], the z-score was 1.06 (inactive).

Regarding `C[C@@H]1O[C@@H](OC[C@H]2O[C@@H](Oc3c(-c4ccc(OCCO)c(OCCO)c4)oc4cc(OCCO)cc(O)c4c3=O)[C@H](O)[C@@H](O)[C@@H]2O)[C@H](O)[C@H](O)[C@H]1O`, in [4], the inhibition was -5.09% (inactive). In addition, the remaining NAD in test [8] was 10 nM (inactive). Also, the luciferase signal in test [9] was 72 AU (inactive).

A word on the viability: it is a read-out of living cells in per cent, often relative to untreated cells. As to `CC(=O)N[C@@H](CC(=O)O)C(=O)O`, the parasite load remaining in test [10] was 117% (inactive). Moreover, the viability in test [10] stood at 106%. In [4], the inhibition is 3.38% (inactive). The fold change in [5] (setting [14]) was 0.841 (inactive); in test [5] (setting [15]), 1.57. In addition, the cell count in test [5] (setting [16]) was 8620; in test [5] (setting [17]) it was 10300.

With `CO/N=C(\C(=O)N[C@@H]1C(=O)N2C(C(=O)O)=C(CSc3nc(=O)c(O)nn3C)CSC12)c1csc(N)n1` (stereo partly drawn), the period change in test [1] is 0.08 h (inactive). Besides, the inhibition in [4] is -13.8% (inactive). Also, the fold change in [5] (setting [14]) is 1.02 (inactive); in [5] (setting [15]), 1.74. Also, the cell count in [5] (setting [16]) stood at 10200; in test [5] (setting [17]), 9980. The z-score in test [7] is 0.175 (inactive).

In the case of `CC(C)CCC[C@@H](C)[C@H]1CC[C@H]2[C@@H]3CC=C4C[C@@H](O)CC[C@]4(C)[C@H]3CC[C@]12C`, the inhibition in [4] is 2.5% (inactive). Further, the remaining NAD in test [8] is 10 nM (inactive). Further, the luciferase signal in test [9] is 52 AU (inactive).

Regarding `CN(C)CC/C=C1/c2ccccc2Sc2ccc(Cl)cc21`, in test [11], the fluorescence slope change is 115% (active). Also, the survival in test [12] was 1.25 (inactive). In [10], the parasite load remaining was 63.4% (inactive) and the viability came to 75.2%. The inhibition in [4] was -16.6% (inactive). Besides, in test [8], the remaining NAD is 10 nM (inactive).

Consider `CCCCCC(=O)O[C@]1(C(C)=O)CC[C@H]2[C@@H]3CCC4=CC(=O)CC[C@]4(C)[C@H]3CC[C@@]21C`, for which the inhibition in test [4] is -2.17% (inactive). Besides, in test [8], the remaining NAD was 10 nM (inactive). Besides, the luciferase signal in test [9] was 44 AU (inactive).

Take `CCCCC[C@@H](O)[C@H]1C(=O)O[C@H](C)[C@@H](O)/C=C/C=C/C=C/C=C/C=C(\C)[C@@H](O)C[C@H](O)C[C@H](O)C[C@H](O)C[C@H](O)C[C@H](O)C[C@@H]1O`: in [4], the inhibition was 6.12% (inactive). For the same compound, the fold change in test [5] (setting [14]) was 1.04 (inactive); in test [5] (setting [15]), 1.06. The cell count is 6150 in [5] (setting [16]) and 5900 in test [5] (setting [17]). Besides, the luciferase signal in test [9] was 72 AU (inactive).

`CC(=O)OCC(=O)[C@@]1(O)CC[C@H]2[C@@H]3CCC4=CC(=O)CC[C@]4(C)[C@@]3(F)[C@@H](O)C[C@@]21C`: in [12], the survival was 16.7 (inactive). In addition, in [10], the parasite load remaining is 136% (inactive) and the viability was 91.3%. Moreover, the inhibition in [4] was -10.7% (inactive). For the same compound, in test [8], the remaining NAD was 10 nM (inactive). In test [9], the luciferase signal was 84 AU (inactive).

In the case of `CN1[C@@H]2CC[C@H]1CC(OC(c1ccccc1)c1ccccc1)C2` (stereo partly drawn), the inhibition in test [4] is 13.6% (inactive). The z-score in test [13] (MELAS cybrid survival, CellTiter-Glo 48 h, stronger effect = higher value) is -0.23 (inactive); in test [13] (Rieske KO mouse fibroblast survival, CellTiter-Glo 72 h), 0.0522. Moreover, the luciferase signal in test [9] was 52 AU (inactive).

As to `CCOC(=O)c1c(C)cc(OC)cc1O`, in [4], the inhibition was 13.5% (inactive). Besides, in [9], the luciferase signal was 84 AU (inactive).

Consider `CC(=O)O[C@H]1C[C@@]2(C)[C@@H](C[C@@H](O)[C@H]3[C@@]4(C)CC[C@@H](O)[C@@H](C)[C@@H]4CC[C@@]32C)/C1=C(\CCC=C(C)C)C(=O)O`, for which the survival in test [12] is 5.08 (inactive). Besides, in test [10], the parasite load remaining is 64.8% (inactive) and the viability stood at 78.6%. For the same compound, in test [4], the inhibition is 4.42% (inactive). In addition, the remaining NAD in test [8] was 10 nM (inactive). In addition, in [9], the luciferase signal is 128 AU (inactive).
